# Lamin A splicing: LMNA splicing modulation | HeLa LMNA splicing GFP/RFP minigene ratio, 48 h | actives 0.01% (n = 200,000) | Potency, µM (top dose mostly 46.1 µM), most hits filed as inhibitors; active means well fitted inhibition curve with a large enough effect in the signal ratio, with a control signal flat, not every such curve was filed as active; inconclusive means small, poorly fitted or top-dose-only effect, or effect the other way, or a change in a side signal; the % refers to the signal ratio
#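 Read-out is the ratio of GFP to DsRed2 object intensity, acquired by 488 nm laser-scanning cytometry on HeLa lamin A-EGFP minigene reporter cells. Compound incubation 48 hrs at 37 °C in Opti-MEM with 2% FBS; DMSO 0.5% final.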
# ALDH1A1 inh: inhibitors of human aldehyde dehydrogenase 1A1; P00352; Purified ALDH1A1, NADH fluorescence, propionaldehyde substrate; Potency, µM (highest dose often 75.3 µM), usual class: inhibitors; actives 7.3% (n = 220,000); AID 1030
# IMPase cell inh: membrane-permeable compound that blocks inositol monophosphatase; P97697; CHO-M1 cells, IP1 accumulation, HTRF TR-FRET ratio; inhibition (IP1 accumulation), % at 46.1 µM; 120,000 tested, under 10 active; active means well fitted curve in the direction sought with a large enough effect in the signal ratio, not every such curve was filed as active; inconclusive means small, poorly fitted or top-dose-only effect, or a change in a side signal; inactive means no such curve, though single readings can be large or run the other way; the % refers to the signal ratio;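 further: cells stimulated with carbachol in lithium chloride buffer; higher means more IMPase inhibition seen as more IP1 and lower FRET ratio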
# Target sequence (P97697 whole entry, looked up): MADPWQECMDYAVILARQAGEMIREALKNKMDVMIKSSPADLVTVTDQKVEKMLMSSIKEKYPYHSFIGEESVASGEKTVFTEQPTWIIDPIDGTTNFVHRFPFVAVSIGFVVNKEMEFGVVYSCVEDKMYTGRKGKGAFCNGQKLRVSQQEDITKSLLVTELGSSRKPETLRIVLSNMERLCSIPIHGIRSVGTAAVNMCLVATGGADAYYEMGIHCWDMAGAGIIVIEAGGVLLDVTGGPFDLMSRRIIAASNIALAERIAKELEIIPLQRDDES
#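 CHO-M1 cells (CHO stably expressing M1 receptor), compound up to 46 uM final, stimulated with carbachol (50 uM as added) in buffer with 50mM LiCl, pH 7.4, 30 min at 37C. Cytosolic IP1 read by TR-FRET; AC50 from Hill fits.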
# PNC assembly inh: blocks assembly of the perinucleolar compartment | activity change (PNC), negative = inhibition, % at 10 µM | actives 3.1% (n = 140,000) | PC3M PTB-GFP, PNC prevalence imaging, 16 h; active compounds read low;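 active means readout at or below -70, meaning at least 70% loss of cells showing the perinucleolar compartment, a nuclear body marking cancer cells; inconclusive means readout between -30 and a set limit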
#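 Read-out is percentage of cells bearing a perinucleolar compartment, from automated 20x imaging of fixed, Hoechst-stained PC3M PTB-GFP cells. Cells were seeded 4 h, then exposed 16 h to compound (23 nl of library stock) in duplicate plates.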
# HPGD block: HPGD (human) dehydrogenase inhibition. actives 4.3% (n = 150,000). purified HPGD, NADH fluorescence kinetic, PGE2 substrate. P15428. Potency, µM, hits mostly inhibitors
# Target sequence (P15428 whole entry, looked up): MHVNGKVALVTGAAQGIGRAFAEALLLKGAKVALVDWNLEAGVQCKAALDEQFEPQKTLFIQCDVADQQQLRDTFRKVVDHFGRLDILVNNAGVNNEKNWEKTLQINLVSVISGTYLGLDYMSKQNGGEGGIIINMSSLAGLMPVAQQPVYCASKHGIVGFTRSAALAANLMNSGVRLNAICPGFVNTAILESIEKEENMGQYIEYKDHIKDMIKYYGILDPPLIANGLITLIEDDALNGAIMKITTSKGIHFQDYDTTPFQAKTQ
#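 20 nM HPGD preincubated 15 min at room temperature with compound in 50 mM Tris-HCl pH 8, 0.01% Tween 20. Started with 1 mM NAD+ and 30 uM prostaglandin E2; NADH fluorescence (360/450 nm) read 5 times over 30-s intervals, last minus first.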
# Luc counter: blocks Kinase-Glo luciferase, a counter-screen artifact. AID 1379. Q27757. actives 0.28% (n = 200,000). Kinase-Glo luciferase, ATP luminescence, 8 min. Potency, µM (top dose mostly 38.3 µM), usual class: inhibitors; active means well fitted inhibition curve with a large enough effect; inconclusive means small, poorly fitted or top-dose-only effect; further: nearly all actives have a fitted effect of over 60% in size
#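 Compound is pinned into ATP-containing buffer (10 uM ATP, imidazole pH 7.2, 7 mM MgCl2). Kinase-Glo luciferase reagent is then added. Light output is recorded following an 8-min room-temperature incubation.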
# A number is an active result; . = inactive; ? = inconclusive; / = not tested or not shown; ! = not active in a repeat; [ ] = another dose, or the depositor's remark. Hits are enriched below; roughly 10% of the tested compounds scored in any of these assays. Unless noted, the call rests on the fitted dose curve; in most records, active means well fitted inhibition curve with a large enough effect (not every such curve was filed as active); inconclusive means small, poorly fitted or top-dose-only effect, or another doubt; inactive means no such curve, though single readings can be large or run the other way.
SMILES,Lamin A splicing,ALDH1A1 inh,IMPase cell inh,PNC assembly inh,HPGD block,Luc counter
COc1cc2cc(C(=O)O)[nH]c2c(OC)c1OC,?,?,.,-97.2,?,.
COc1ccc(OC)c(C2C(C(=O)c3sc(C)nc3C)=C(O)C(=O)N2CCN2CCOCC2)c1 (stereo not given),.,.,.,.,/,/
COc1cc(C(=O)CCN2CCC(c3ccccc3)C2)cc(OC)c1OC (stereo not given),.,0.04µM,/,.,.,.
CC(C)(C)c1ccc(S(=O)(=O)N(CCCN2CCOCC2)Cc2cccs2)cc1,?,.,/,?,25µM,.
Cc1cc(NC(=O)COn2nnc3ccc(Cl)cc32)no1,.,.,.,.,.,.
O=C1C(Cl)=C(NC2CCc3ccccc32)C(=O)c2ncccc21 (stereo not given),/,11.2µM,/,/,.,.
Cc1ccc(SCC(=O)Nc2ccc(O)c(-c3nc4cc(C)ccc4o3)c2)cc1,.,/,/,/,/,/
CC1=CC(C)(C)Nc2ccc(OS(=O)(=O)c3ccc(C)cc3)cc21,?,1.12µM,.,.,?,.
S=C(NCc1ccco1)Nc1cc(-c2ccccc2)[nH]n1,?,1.1µM,/,/,/,.
C=CCN1C(=O)C(CC(C)C)NC1=S (stereo not given),/,.,/,/,.,.
CCS(=O)(=O)N1N=C(c2cccc(NS(C)(=O)=O)c2)CC1c1ccc(C)cc1 (stereo not given),?,20µM,/,/,/,.
Cc1ccc(CNC(=O)COC(=O)c2ccc(Br)cc2)cc1,.,.,/,.,.,.
COc1ccc(CSc2nc3ncccc3[nH]2)cc1,.,/,/,/,/,/
Cc1n[nH]c(C)c1SCC(=O)Nc1ccc(F)cc1,.,.,.,-100,.,.
Cc1ccc(S(=O)(=O)N2CCCc3cc(NC(=O)c4ccccc4Cl)ccc32)cc1,.,/,/,/,/,/
NNC(=O)c1cc2cc3ccccc3nc2s1,/,20µM,/,/,/,.
Oc1c(C(c2cccs2)N2CCN(c3ccccc3)CC2)ccc2cccnc12 (stereo not given),?,2µM,.,?,1.8µM,.
Cc1ccc(N=C2C(=S)N(c3ccc(C)cc3)C(=N)N2/N=C/c2ccc(Cl)cc2)cc1,.,?,.,.,35.5µM,.
NC(N)=NCCCC(=O)O,/,.[13.5 µM],/,/,.,.[7.66 µM]
Cc1cccc(NC(=O)CN2CCN(CC(=O)Nc3cccc(C)c3)CC2)c1,.,20µM,.,?,.,.
O=C(CSc1ncn(-c2ccccc2)n1)Nc1nccs1,.,.,.,.,.,.
C[C@@H]1[C@H](O)[C@@H](C)/C=C/C=C/C=C/C=C/C=C/C=C/C=C/[C@H](O[C@@H]2O[C@H](C)[C@@H](O)[C@H](N)[C@@H]2O)C[C@@H]2O[C@](O)(C[C@@H](O)C[C@@H](O)[C@H](O)CC[C@@H](O)C[C@@H](O)CC(=O)O[C@H]1C)C[C@H](O)[C@H]2C(=O)O,?,.,/,/,.,/
CC1C/C(=N\NC(=O)c2cccnc2)CC(C)(C)C1 (stereo not given),/,?,/,/,/,.
O=C(C1CCN(S(=O)(=O)N2CCCC2)CC1)N1CCCCC1,.,.,.,.,.,.
CCCCC1CCC(C(=O)N2CCOCC2)CC1 (stereo not given),.,.,/,.,16µM,.
SMILES,Lamin A splicing,ALDH1A1 inh,IMPase cell inh,PNC assembly inh,HPGD block,Luc counter
CSc1nnc(C)c(/C=C/Nc2ccc(F)cc2F)n1,?,?,/,/,/,.
CCN(CC)S(=O)(=O)c1ccc(C)c(NC(=S)NNC(=O)C2CC2)c1,.,8.9µM,/,?,.,.
Cc1nn(C(C)c2n[nH]c(=S)n2-c2cccc(Cl)c2)c(C)c1[N+](=O)[O-] (stereo not given),.,.,.,.,22.4µM,.
CC(=O)Nc1ccc(NC(=O)c2ncoc2-c2ccco2)cc1,.,/,/,/,/,/
COc1ccc(Oc2ncc3nc(CCc4ccccc4)c(=O)n(CCC#N)c3n2)cc1,/,?,/,/,.,.
Cc1ccc(NC2=C(NCCO)C(=O)c3ccccc3C2=O)cc1,?,22.4µM,/,.,.,.
Cc1ccc(SCc2[nH]nc3c2C(c2cccnc2)C(C#N)=C(N)O3)cc1 (stereo not given),.,?,.,.,.,.
O=C(CSc1nccn1Cc1ccc(F)cc1)Nc1ccc2c(c1)OCO2,.,/,/,/,/,/
Clc1ccc(CSCCc2ccncc2)cc1Cl,/,.[13.5 µM],/,/,.,.[7.66 µM]
Cc1nc2[nH]c(=S)[nH]c2cc1Br,?,17.8µM,.,.,?,.
